Results on 38 compounds are retold here after PubChem BioAssay (NCI).

The nature of assay [1]: NCI Yeast Anticancer Drug Screen. Data for the rad50 strain (AID 155).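 Further: 0% = growth of vehicle-only cultures of the same strain.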 The following applies: S. cerevisiae rad50 strain growth inhibition; at 50.0 µM; stronger effect = higher value. Summed up: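 Readout: growth inhibition relative to vehicle-treated cultures. Compound exposure was carried out in a genetically defined yeast strain deficient in DNA damage repair.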
The nature of assay [2]: NCI Yeast Anticancer Drug Screen. Data for the mec2-1 strain (AID 157). The following applies: S. cerevisiae mec2-1 strain, at 50.0 µM, stronger effect = higher value. Summed up: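 Cells of the genetically defined mec2-1 yeast strain are incubated with test compound. Inhibition of growth is calculated against vehicle-treated controls.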
A short description of assay [3]: NCI Yeast Anticancer Drug Screen. Data for the sgs1 mgt1 strain (AID 161).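 Further: 0% = growth of cultures given vehicle only.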 The following applies: S. cerevisiae sgs1 mgt1 strain, at 50.0 µM, stronger effect = higher value. Summed up:
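Read-out: growth inhibition vs vehicle controls. Cells: mutant yeast strain deficient in DNA damage repair.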

Assay [4] is described as follows: NCI Yeast Anticancer Drug Screen. Data for the cln2 rad14 strain (AID 165).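 Further: 0% = growth equal to vehicle treated cultures.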 The following applies: S. cerevisiae cln2 rad14 strain, at 50.0 µM, stronger effect = higher value. Summed up: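 The screen exposed genetically defined yeast (cln2 rad14) to test compounds and scored growth inhibition relative to vehicle-treated controls.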
A short description of assay [5]: NCI Yeast Anticancer Drug Screen. Data for the bub3 strain (AID 167). The following applies: S. cerevisiae bub3 mutant strain, at 50.0 µM, stronger effect = higher value. The method in brief:
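Readout: yeast growth inhibition, expressed relative to vehicle-only wells. The test organism is a mutant strain from a panel with lesions in DNA repair or checkpoint genes.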

Assay [6] in a line: NCI Yeast Anticancer Drug Screen. Data for the mlh1 rad18 strain (AID 175). Particulars: S. cerevisiae mlh1 rad18 strain growth inhibition; at 50.0 µM; stronger effect = higher value. Summed up: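 Compound-treated yeast growth, normalised to vehicle controls. Strain bears defined DNA repair mutations.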

This is part of a sample that, as a whole, favours compounds with a hit. Of some 79,000 tested, about 15% had one in any assay. Values without a mark were called inactive. The source made the active and inactive calls. No stated cut-off is given here; in the data, active means growth inhibition above about 70%; inactive means the rest.

As to `CN(C)c1ccc(N=Nc2ccc(S(=O)(=O)O)cc2)cc1.CN(C)c1ccc(N=Nc2ccc(S(=O)(=O)O)cc2)cc1.[NH-]C1CCCCC1[NH-].[Pt+2]`, the growth inhibition was 24.2% in assay [1]; 7.1% in assay [2]; 10.3% in assay [3]; -9.15% in assay [4]; 15.6% in assay [5]; 3.55% in assay [6].

Take `CC(=O)Nc1ccc(/C=C2\SC(=S)N(/C=C3/C(=O)N(c4ccccc4)N=C3C)C2=O)cc1`: the growth inhibition is 12.6% in assay [1]; -3% in assay [2]; 4% in assay [3]; 7% in assay [4]; -2.85% in assay [5]; 7% in assay [6].

Regarding `CC(=O)[O-].O=S(=O)(Nc1ncccn1)c1ccc(N=Cc2ccccc2O)cc1.O=S(=O)(Nc1ncccn1)c1ccc(N=Cc2ccccc2O)cc1.[Co+2]`, the growth inhibition in assay [1] was 25.4%; in assay [2], 23.2%; in assay [3] it was 26.6%; in assay [4] it was 27.7%; in assay [5] it was 32.2%; in assay [6], 25.1%.

Turning to `CCCOc1ccc(C(=O)C(=O)c2ccccc2)cc1`, the growth inhibition in assay [1] was 13.4%; in assay [2], -0.2%; in assay [3], -3.95%; in assay [4] it was 0.8%; in assay [5] it was 11.4%; in assay [6], 7%.

Regarding `C1=Nc2ccccc2Cn2nncc21`, the growth inhibition in assay [1] was 19.7%; in assay [2], 21%; in assay [3], 43.1%; in assay [4], 18.4%; in assay [5], 17.1%; in assay [6], 41.5%.

In the case of `CCOc1ncc(C(O)c2ccc(C)cc2)c(OCC)n1` (stereo not drawn), the growth inhibition in assay [1] was -1.05%; in assay [2], -11.1%; in assay [3], -3.75%; in assay [4] it was -52.6%; in assay [5] it was 1.4%; in assay [6] it was -9.8%.

For the compound `CC1C2CC(C(C3C(=O)C4CC3C(C)(C)C4C)C2=O)C1(C)C` (stereo not drawn), the growth inhibition in assay [1] was -13.1%; in assay [2], -26.1%; in assay [3] it was -43.2%; in assay [4], -1%; in assay [5], -27.4%; in assay [6] it was -32.1%.

On to `CC1(C)/C(=C\C(=O)O)C2CCC1C2` (stereo not drawn), for which the growth inhibition in assay [1] was 11.4%; in assay [2] it was 8.3%; in assay [3], 7.5%; in assay [4], -10.8%; in assay [5], -9.1%; in assay [6], 8.75%.

Turning to `COc1cc(C(c2cc3c(cc2OC(C)=O)OCO3)C(C(C)=O)C(C)=O)cc(OC)c1OC` (stereo not drawn), the growth inhibition in assay [1] is 3.55%; in assay [2], 27.8%; in assay [3], -5.1%; in assay [4] it was -4%; in assay [5], 4.35%; in assay [6], -1.8%.

On to `C/C(=N/NC(N)=S)c1c[nH]c(=O)[nH]c1=O`, for which the growth inhibition is -3% in assay [1]; -16.6% in assay [2]; -4.45% in assay [3]; -9.6% in assay [4]; -5.95% in assay [5]; -7.35% in assay [6].

Regarding `O=C(O)C1CC=CCC1C(=O)O` (stereo not drawn), the growth inhibition is 8.5% in assay [1]; -7.45% in assay [2]; -12.4% in assay [3]; -45.9% in assay [4]; 1.4% in assay [5]; 9.95% in assay [6].

Regarding `CCC(=O)OC1CCC2(C)C(=CCC3C2CCC2(C)C(C(C)CCCC(C)C)CCC32)C1` (stereo not drawn), the growth inhibition is 3.1% in assay [1]; 7.6% in assay [2]; -20.6% in assay [3]; 4.45% in assay [4]; -0.8% in assay [5]; -12.2% in assay [6].

Turning to `O=C1CC2CCCCC2CC1c1ccc(OCc2ccccc2)c(OCc2ccccc2)c1` (stereo not drawn), the growth inhibition in assay [1] is -6.7%; in assay [2], -0.25%; in assay [3], 23.6%; in assay [4], 9.1%; in assay [5], -3.55%; in assay [6], -13.7%.

With `COc1cc(OC)c(NC(=O)NC(C)(C)C)cc1Cl`, the growth inhibition is -3.35% in assay [1]; 9.4% in assay [2]; 17.1% in assay [3]; -2.5% in assay [4]; 18.6% in assay [5]; 23.4% in assay [6].

In the case of `NC(=O)C1CCCNC1` (stereo not drawn), the growth inhibition in assay [1] is -6.6%; in assay [2] it was -6.65%; in assay [3], -10.4%; in assay [4] it was -13.6%; in assay [5] it was 15.6%; in assay [6], 6.85%.

On to `COC(=O)c1c2c(cc3nc4ccccc4nc13)OCO2`, for which the growth inhibition in assay [1] was 26.4%; in assay [2], 9.75%; in assay [3], 12.8%; in assay [4], -1.8%; in assay [5] it was 16.9%; in assay [6], 21.6%.

Take `C/C=C/C=N/N(C(=O)c1cc([N+](=O)[O-])cc([N+](=O)[O-])c1)C1=NC(c2ccccc2)C(c2ccccc2)=NN1` (stereo not drawn): the growth inhibition in assay [1] is 41.9%; in assay [2], 24.4%; in assay [3], 13%; in assay [4], 41.1%; in assay [5], 15.3%; in assay [6], 26.3%.

Take `[C-]#[N+]C([N+]#[C-])=C(C)OCC`: the growth inhibition in assay [1] is 7.9%; in assay [2], 5.1%; in assay [3] it was -5.2%; in assay [4], 10.8%; in assay [5], 21.6%; in assay [6], 2.5%.

With `COC(=O)C1(Cc2ccccc2)Cc2ccccc2C1=O` (stereo not drawn), the growth inhibition in assay [1] was -3.1%; in assay [2] it was 3%; in assay [3] it was 37.7%; in assay [4], 33.9%; in assay [5], 39.2%; in assay [6], -3%.

Take `NC(=S)NNC(=O)CCC(=O)Nc1ccccc1Cl`: the growth inhibition in assay [1] was -0.15%; in assay [2] it was -2.3%; in assay [3] it was -11.8%; in assay [4], 37.2%; in assay [5], -3.95%; in assay [6], 6.65%.

As for `O=C(O)c1cocc1C(=O)O`, the growth inhibition in assay [1] is 3.2%; in assay [2] it was -3.4%; in assay [3], -13.6%; in assay [4], -14.8%; in assay [5], -2.65%; in assay [6], -3.95%.

Turning to `O=CNn1cn[nH]c1=S`, the growth inhibition in assay [1] was 1.9%; in assay [2], -2.65%; in assay [3] it was -17.6%; in assay [4], 4.25%; in assay [5], 8.75%; in assay [6], 6.95%.

Turning to `CSCCC(NC(c1ccccc1)c1ccccc1)[P+](=O)O` (stereo not drawn), the growth inhibition was -53.4% in assay [1]; -44.8% in assay [2]; -37.5% in assay [3]; -5.15% in assay [4]; -3.65% in assay [5]; -40.1% in assay [6].

With `COc1ccccc1/C=C1/C(=O)ON=C1C`, the growth inhibition in assay [1] is 0.05%; in assay [2], -21.1%; in assay [3] it was -11.9%; in assay [4], 9.6%; in assay [5], -17.1%; in assay [6], -18.5%.

On to `COc1cccc(C2c3cc4c(cc3OC(N3CCCC3)C2C)OCO4)c1O` (stereo not drawn), for which the growth inhibition in assay [1] is 13.6%; in assay [2], -18.6%; in assay [3], 3.3%; in assay [4], -19.8%; in assay [5], 12.3%; in assay [6], -11.1%.

Turning to `CCC1=CC(C=O)N(C(C)=O)c2ccccc21` (stereo not drawn), the growth inhibition in assay [1] is -2.85%; in assay [2], 7.8%; in assay [3] it was 7.2%; in assay [4], 2.1%; in assay [5], 1.95%; in assay [6], -2.5%.

In the case of `O=C1c2cc3ccccc3cc2NC(O)c2cccn21` (stereo not drawn), the growth inhibition in assay [1] was 9.4%; in assay [2], 4.6%; in assay [3] it was 1.15%; in assay [4], 27.4%; in assay [5], 13.4%; in assay [6], 13.2%.

`CCCCCCCCCCCCCCCCOc1cccc(/C(=N/NS(C)(=O)=O)N2CCCCC2)c1`: the growth inhibition in assay [1] is -16.1%; in assay [2], -30.6%; in assay [3], -8.3%; in assay [4], 1.75%; in assay [5], -16.8%; in assay [6], -5.5%.

Turning to `CC12CS(=O)(=O)CC1O2` (stereo not drawn), the growth inhibition in assay [1] is 1.65%; in assay [2], 3.25%; in assay [3], 2.2%; in assay [4], 1.9%; in assay [5], 2.2%; in assay [6], -13.4%.

Turning to `C/C=C/CS(=O)(=O)Cc1ccccc1`, the growth inhibition in assay [1] was 1.85%; in assay [2], -11.8%; in assay [3], -5.95%; in assay [4], -3.95%; in assay [5], -4.3%; in assay [6], -14.9%.

`Clc1ccc(CSc2nnc(SCc3ccc(Cl)cc3)c3[nH]cnc23)cc1`: the growth inhibition is 14.2% in assay [1]; 0.05% in assay [2]; 20.9% in assay [3]; 25.9% in assay [4]; -3.2% in assay [5]; -11.7% in assay [6].

Consider `CNc1ccc(C(=O)N(C(=O)NC2CCCCC2)C2CCCCC2)cc1`, for which the growth inhibition in assay [1] is -6.65%; in assay [2], -5.6%; in assay [3] it was 4.7%; in assay [4], -6.85%; in assay [5] it was -1.95%; in assay [6], 5.15%.

For `COC(=O)N1CCc2c([nH]oc2=O)C1`, the growth inhibition was -6.75% in assay [1]; -5.4% in assay [2]; -4.5% in assay [3]; -13.4% in assay [4]; -0.8% in assay [5]; -3.75% in assay [6].

Turning to `CCCN(CCC)CC(O)c1cccc2c1cc(Cl)c1ccccc12` (stereo not drawn), the growth inhibition was 99.6% (active) in assay [1]; 99.7% (active) in assay [2]; 99.8% (active) in assay [3]; 99% (active) in assay [4]; 91.3% (active) in assay [5]; 99.7% (active) in assay [6].

On to `Nc1ccc(S(=O)(=O)NO)cc1`, for which the growth inhibition in assay [1] was -12.1%; in assay [2], -3.95%; in assay [3] it was -2.55%; in assay [4] it was -27.1%; in assay [5] it was -2.2%; in assay [6] it was 11.3%.

Take `CCN(CC)CCN(C(=Nc1ccccc1)N1CCCCC1)c1ccccc1`: the growth inhibition in assay [1] is 6.8%; in assay [2] it was -35.2%; in assay [3] it was -11.5%; in assay [4], 19%; in assay [5], 28.1%; in assay [6], 19.4%.

With `COc1ccc2c(c1)C1(C)CCCC(C)(C(N)=O)C1CC2` (stereo not drawn), the growth inhibition was 0.1% in assay [1]; -15.8% in assay [2]; -8.05% in assay [3]; 8.95% in assay [4]; -12.2% in assay [5]; -24.7% in assay [6].

With `CC(C)(CC(O)C#N)/[N+]([O-])=[N+](\[O-])C(C)(C)CC(O)C#N` (stereo not drawn), the growth inhibition is 3.75% in assay [1]; 5.15% in assay [2]; 34.1% in assay [3]; -4.15% in assay [4]; 13.2% in assay [5]; -27.8% in assay [6].
